Test results published in PubChem BioAssay AID1578 (Sanford-Burnham Center for Chemical Genomics, 2009).
The whole screen tested about 290,000 compounds, of which about 3,000 (1%) were called active. The sample holds actives, similar compounds and a random draw of the others, so the mix is not that of the screen. Rule as the data show it: active = inhibition mostly above about 36% (no sharp cut-off); inactive = mostly below about 34%.

Test: inhibition of NOD1-driven NF-kB reporter – cell-based, luminescence, uHTS, primary screen (AID 1578);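 also: HEK-293T reporter cells stimulated with the NOD1 agonist gamma-tri-DAP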
Conditions: NOD1-driven NF-kB luciferase reporter cells, at 4 µM, active compounds read high
In the case of COC(=O)c1c(NC(=O)CN2C(=O)NC3(CCC(C(C)(C)C)CC3)C2=O)sc2c1CCCCC2 (stereo not drawn), the inhibition is reported as -10.4% (inactive). For CCOC(=O)/C=C/C(=O)Nc1ccc(Oc2ccccc2)cc1, the inhibition was 6.8% (inactive). For COCCn1c(=NC(=O)/C=C/c2ccccc2Cl)sc2cc(NC(C)=O)ccc21, the inhibition was 85% (active). With Cc1cccc(/N=C/c2c(C)[nH]n(-c3ccccc3)c2=O)n1 the inhibition was -8.3% (inactive). For O=C(CCCn1c(=O)[nH]c2ccccc2c1=O)Nc1ccc(F)cc1, the inhibition was -2.3% (inactive). With CCCCNc1nc2ccccc2n1CC(=O)Nc1ccc2c(c1)OCCO2 the inhibition was -11.5% (inactive). In the case of CC1CCc2sc3ncnc(N4CCN(C)CC4)c3c2C1 (stereo not drawn), the inhibition is reported as 13.5% (inactive). With Cc1ccsc1/C=N/NC(=O)c1cc(-c2ccncc2)nc2ccccc12 the inhibition was 69.5% (active). In the case of CC/C=C/C(=O)N1CC2(CC(c3cccc(NC(=O)c4ccccc4)c3)=NO2)C[C@@H]1C(N)=O (stereo partly drawn), the inhibition is reported as 20.5% (inactive). For COc1cccc(OCc2cc(C(=O)NCc3ccccn3)no2)c1, the inhibition was -60.1% (inactive). For CNC(=S)N/N=C/c1cn(Cc2ccc(C)cc2)c2ccccc12, the inhibition was 70.4% (active). In the case of Nc1nc(-c2ccc(F)cc2)cc(C(F)(F)F)n1, the inhibition is reported as 9.6% (inactive). For O=C(Nc1cnc2ccccc2c1)c1ccncc1, the inhibition was -21.5% (inactive). For Oc1ccc(-c2cn3ccccc3n2)cc1, the inhibition was -2% (inactive). For O=C(NCC1CCCO1)c1cccc(Oc2ccc([N+](=O)[O-])cc2)c1 (stereo not drawn), the inhibition was -20.6% (inactive). For CC(=O)Nc1ccc(NC(=O)C(C)Sc2nnc(-c3cccs3)o2)cc1 (stereo not drawn), the inhibition was -14.2% (inactive). With COc1cccc(NC(=S)N2c3ccccc3CC2C)c1 (stereo not drawn) the inhibition was -26.6% (inactive). For CCC(SC1=NCCS1)C(=O)Nc1nnc(-c2ccccc2OC)s1 (stereo not drawn), the inhibition was -17.6% (inactive). In the case of O=C1C=C(c2cccs2)C[C@H](c2ccccc2)[C@H]1n1nnc([N+](=O)[O-])n1, the inhibition is reported as 42.1% (inactive). With COc1cccc(/C=C/C(=O)c2ccc(NC3=NCCCS3)cc2)c1 the inhibition was -44.4% (inactive). With COc1ccc(/C(O)=C2/C(=O)C(=O)N(c3ccccn3)C2c2ccc(C(C)C)cc2)cc1 (stereo not drawn) the inhibition was -7.2% (inactive). For COc1ccc(-c2cc(-c3ccccc3)nc(SC(C)C(=O)O)c2C#N)cc1 (stereo not drawn), the inhibition was -21.4% (inactive). In the case of COc1cc(-c2c(-c3cc(OC)c(OC)c(OC)c3)noc2C)ccc1F, the inhibition is reported as -21.2% (inactive). In the case of Cc1ccccc1NC(=O)c1ccccc1-c1ccccc1, the inhibition is reported as -24.9% (inactive). For CCSc1nc2ccccc2n1CCOc1ccccc1, the inhibition was -22.7% (inactive). For COC(=O)Cn1c(=O)c(C(=O)CCl)c(N)n(Cc2ccccc2)c1=O, the inhibition was 69.8% (active). For Cc1ccc(COc2ccc(-c3nnco3)cc2)cc1, the inhibition was -12.2% (inactive). With COc1ccc(OCc2nnc(SCC(=O)NC3CCCCC3)o2)cc1 the inhibition was -22.6% (inactive). For Nc1nc2c(s1)CCc1ccccc1-2, the inhibition was -11.8% (inactive). With CC(=O)N1CCn2c3c(c(=O)c4cc(C)ccc42)CCC31 (stereo not drawn) the inhibition was -6.4% (inactive). In the case of Cc1ccc(N(NC(=O)C(O)(c2ccccc2)c2ccccc2)C(=O)CCl)cc1, the inhibition is reported as 87.3% (active). In the case of O=C(NCc1ccc(F)cc1)C(=O)Nc1nc(C23CC4CC(CC(C4)C2)C3)cs1, the inhibition is reported as 46.9% (inactive). With O=C(COC(=O)CNC(=O)c1ccc(Cl)cc1)Nc1cccc(S(=O)(=O)N2CCCC2)c1 the inhibition was 6.6% (inactive). With COc1ccc(-n2c(C)c3c(OC)cccc(=O)c3c2C)cc1 the inhibition was 16.3% (inactive). For Cc1cc(C(=O)COC(=O)c2ccc3c(c2)OCO3)c(C)n1Cc1cccs1, the inhibition was -27.2% (inactive). For COc1ccc(NC(=O)c2cc([N+](=O)[O-])ccc2N2CCCCC2)cc1, the inhibition was -27.2% (inactive). With CC(=O)N(C(C)=O)S(=O)(=O)c1ccc(N=NN2CCOCC2)cc1 the inhibition was -25.7% (inactive). In the case of O=C1C2C3C=CC(CO)(O3)C2C(=O)N1c1ccccc1-c1ccccc1 (stereo not drawn), the inhibition is reported as 72.3% (active). With COc1ccccc1C(=O)NC(=S)/C=C1/N(C)c2ccccc2C1(C)C the inhibition was 90.4% (active). For COc1cccc(CN(C)C(=O)CNC(=O)c2ccc3c(c2)OCO3)c1OC, the inhibition was -8.5% (inactive). With CS(=O)(=O)c1ccc(Cl)c(NC(=O)Cc2c(Cl)cccc2Cl)c1 the inhibition was 19.7% (inactive). For O=C(CCCN1C(=O)S/C(=C/C=C/c2ccccc2)C1=O)Nc1ccc(C(=O)O)cc1, the inhibition was -38% (inactive). In the case of Oc1c(Cl)cc(Cl)c(Cl)c1Cc1c(O)c(Cl)cc(Cl)c1Cl, the inhibition is reported as 85.9% (active). With O=C1c2ccccc2C2=Nc3ccccc3SC(c3cccc(F)c3)C12 (stereo not drawn) the inhibition was 49.7% (inactive). In the case of CCn1c(SCC(=O)NC2CCCCC2)nnc1-c1ccccn1, the inhibition is reported as 2.9% (inactive). For CC12CC(NC(=O)N1c1cccc(C(=O)N3CCN(c4ccccn4)CC3)c1)c1ccccc1O2 (stereo not drawn), the inhibition was -1.9% (inactive). With COc1ccccc1NC(=O)c1sc2ncn(Cc3ccc(C)cc3)c(=O)c2c1C the inhibition was -43.8% (inactive). For FC(F)(F)Oc1ccc(NC(=S)Nc2ccccc2N2CCOCC2)cc1, the inhibition was 4.5% (inactive). In the case of Cc1ccc(-c2cn(-c3ccccc3)c(=S)[nH]2)cc1C, the inhibition is reported as 23.4% (active). With CC(=O)N1N=C2/C(=C/c3ccccc3)CCCC2C1c1ccccc1 (stereo not drawn) the inhibition was 79.9% (active). For Cc1ccc(CSc2nn3c(=O)c(C)nnc3s2)cc1, the inhibition was -32.1% (inactive). In the case of COc1ccc(N2CCN(C(=O)c3oc4ccccc4c3NC(=O)Cc3cccc(OC)c3)CC2)cc1, the inhibition is reported as -28.1% (inactive). With O=C(O)CN1C(=O)/C(=C/c2ccc(SCc3ccccc3)o2)SC1=S the inhibition was -39.2% (inactive). In the case of COc1ccc(CCN2C(=NC(=O)C(C)C)SC3CS(=O)(=O)CC32)cc1OC (stereo not drawn), the inhibition is reported as -10.6% (inactive). With Cc1cnc(NC(=O)c2sc3ccccc3c2Cl)s1 the inhibition was 105% (active). For O=C(CCCn1cnc2ccccc2c1=O)Nc1ccccc1F, the inhibition was -9.5% (inactive). For Clc1nc(Oc2ccccc2)nc(-c2cn(-c3ccccc3)c3ccccc23)n1, the inhibition was -9.4% (inactive). In the case of C#Cc1ccc([C@H]2C=C(C(=O)N3CCN(Cc4ccc5c(c4)OCO5)CC3)O[C@@H](OCc3ccc(CO)cc3)C2)cc1, the inhibition is reported as 1.8% (inactive). For COCCn1c(C)cc(C2=NNC(=Nc3ccc(OC)cc3)SC2)c1C, the inhibition was -3.2% (inactive). With CC(C)(C(=O)N[C@H](CO)c1ccccc1)C(=O)N[C@H](CO)c1ccccc1 the inhibition was 95% (active). For O=C(Cn1c(=O)c2cccn2c2ccccc21)Nc1ccc(F)cc1F, the inhibition was -12.1% (inactive). With CCOC(=O)/C(=N\Nc1ccccc1)S(=O)(=O)c1ccccc1 the inhibition was 0.6% (inactive). With CCc1c(O)nc(SCC(=O)Nc2ccccc2C)n(-c2ccc(C)cc2)c1=O the inhibition was -22.6% (inactive). In the case of CC(CCN1CCOCC1)c1ccccc1 (stereo not drawn), the inhibition is reported as -28% (inactive). With Cc1ccc(C)c2sc(NC(=O)CN3C(=O)CCC3=O)nc12 the inhibition was 14.9% (inactive). With C=CCC(O)(CCN1CCCCC1)c1ccccc1 (stereo not drawn) the inhibition was -19.4% (inactive). With COc1cc(C2C3C(C)N(C)C(=O)N(C)C3N(C)C(=O)N2C)ccc1O (stereo not drawn) the inhibition was -20.9% (inactive). In the case of Cc1cc(NC(=O)CN(C)C)c([N+](=O)[O-])cc1C, the inhibition is reported as -1.4% (inactive). In the case of O=C1OCCC1Sc1nnc(-c2ccc(Br)cc2)o1 (stereo not drawn), the inhibition is reported as -16% (inactive). For CCCCN(c1ccccc1)c1ncnc2nc[nH]c12, the inhibition was 36.9% (inactive). In the case of O=C1c2ccccc2C(=O)c2c1cccc2-n1nnc2ccccc21, the inhibition is reported as 3.1% (inactive). For O=C(CSc1nc(-c2ccncc2)nn1CC(=O)N1CCCCC1)NC1CCCC1, the inhibition was -4% (inactive). With CC(Sc1nc(-c2ccccc2)cc(C(F)(F)F)n1)C(=O)N1CCC(C(N)=O)CC1 (stereo not drawn) the inhibition was 62.8% (active). For CCOC(=O)c1ccc(NC(=S)NCCc2ccccc2F)cc1, the inhibition was -22.7% (inactive). In the case of COc1cc(OC)cc(C(=O)OCCCOC(=O)c2cc(OC)cc(OC)c2)c1, the inhibition is reported as -7.2% (inactive). In the case of CCOC(=O)C1=C(C)NC(=O)NC1c1c(OC)ccc2ccccc12 (stereo not drawn), the inhibition is reported as -31.2% (inactive). With O=C(c1noc2c1CCc1ccccc1-2)N1CCc2ccccc2C1 the inhibition was -25% (inactive). With COc1cc(/C=N/n2c(C)nc3ccccc3c2=O)cc(OC)c1O the inhibition was -6.8% (inactive). For CCOc1cc(C2Nc3ccccc3NC3=C2C(=O)CC(C)(C)C3)ccc1O (stereo not drawn), the inhibition was -14.4% (inactive). In the case of CN(C)CCNC(=O)/C(=C/c1ccc(-c2cccc(Cl)c2)o1)NC(=O)c1ccccc1, the inhibition is reported as 112% (active). With COc1cccc2[nH]c3c(N4CCN(Cc5ccc6c(c5)OCO6)CC4)ncnc3c12 the inhibition was 60.8% (inactive). For O=C(Nc1ccccc1)c1c(F)cccc1F, the inhibition was -2.4% (inactive). In the case of C=CCSC1=NN2CCS(=O)(=O)N=C2S1, the inhibition is reported as -14.6% (inactive). In the case of Nc1nc(-c2ccc(NC(=O)c3ccco3)cc2)cs1, the inhibition is reported as -4.3% (inactive). With COCCN1C(=O)c2cc(C(=O)Nc3cccc(F)c3)ccc2C1Nc1cccc(F)c1 (stereo not drawn) the inhibition was 2.2% (inactive). In the case of Cc1ccc(CN2CCN(Cc3cccn3-c3ccc(Cl)cn3)CC2CCO)o1 (stereo not drawn), the inhibition is reported as -17.4% (inactive). With O=C(CSc1nnnn1-c1ccccc1)Nc1ccc(Cl)cc1 the inhibition was 18.8% (inactive). For N#Cc1cnc(SCC(=O)NNC(=O)COc2cccc3ccccc23)nc1N, the inhibition was -19.9% (inactive). For CC(C)(C)n1nnnc1C(c1ccc(F)cc1)N(Cc1ccc(F)cc1)Cc1ccco1 (stereo not drawn), the inhibition was -2.1% (inactive). For COc1ccc(CNS(=O)(=O)c2ccc(OC)cc2)cc1, the inhibition was -1.2% (inactive). With CC(=O)CCSc1ncnc2sc(-c3ccccc3)cc12 the inhibition was -75.9% (inactive). In the case of Oc1cccc(/C=N/Nc2cccc3cccnc23)c1, the inhibition is reported as -66.8% (inactive). For CCN(C(=O)c1c(-c2ccccc2Cl)noc1C)C1CCCCC1, the inhibition was -10.1% (inactive).
